Sampled rows, rich in hits. Any-hit rate of the full collection: about 1.3%.
EBV gp42 inh = Epstein-Barr virus gp42 inhibitors, primary screen, biochemical, uHTS, fluorescence polarization | Glycoprotein 42 (Epstein-Barr virus (strain AG876)), Q1HVG2 | Fluorescence polarization binding assay, mP read-out | inhibition, % (tested at 21.74 µM) | 220,000 compounds, 0.42% hits | AID 1085, 2008; in the data active = inhibition above about 50%
MEX-5 binding = MEX-5 zinc finger RNA-binding disruptors – biochemical, C. elegans, fluorescence polarization, MLPCN library, primary screen; activity score (negative = inhibition of binding), % at 10 µM; Zinc finger protein mex-5 (Caenorhabditis elegans), Q9XUB2; MEX-5/FITC-TCR2 RNA binding; hits give low values; AID 1832, 2009; 300,000 compounds, 0.38% hits;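 active = inhibition past about -25% in most replicates, and total fluorescence under double the plate's negative control median, limit read from the data; inconclusive = replicates evenly split on the limit, or fluorescence at least double controls; inactive = too little inhibition in most replicates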;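 also: 0% = DMSO and -100% = 5 µM competing unlabeled TCR2 RNA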
eLon inh = inhibitors of E. coli Lon protease, primary screen, biochemical, fluorescence polarization; purified E. coli Lon protease; P0A9M0; inhibition, % at 7.94 µM; 360,000 compounds, 0.42% hits; in the data active = inhibition above about 13%, passing the limit was not always enough;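 also: 0% = enzyme with probe and DMSO and 100% = no enzyme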
Target sequence (P0A9M0 whole entry, looked up): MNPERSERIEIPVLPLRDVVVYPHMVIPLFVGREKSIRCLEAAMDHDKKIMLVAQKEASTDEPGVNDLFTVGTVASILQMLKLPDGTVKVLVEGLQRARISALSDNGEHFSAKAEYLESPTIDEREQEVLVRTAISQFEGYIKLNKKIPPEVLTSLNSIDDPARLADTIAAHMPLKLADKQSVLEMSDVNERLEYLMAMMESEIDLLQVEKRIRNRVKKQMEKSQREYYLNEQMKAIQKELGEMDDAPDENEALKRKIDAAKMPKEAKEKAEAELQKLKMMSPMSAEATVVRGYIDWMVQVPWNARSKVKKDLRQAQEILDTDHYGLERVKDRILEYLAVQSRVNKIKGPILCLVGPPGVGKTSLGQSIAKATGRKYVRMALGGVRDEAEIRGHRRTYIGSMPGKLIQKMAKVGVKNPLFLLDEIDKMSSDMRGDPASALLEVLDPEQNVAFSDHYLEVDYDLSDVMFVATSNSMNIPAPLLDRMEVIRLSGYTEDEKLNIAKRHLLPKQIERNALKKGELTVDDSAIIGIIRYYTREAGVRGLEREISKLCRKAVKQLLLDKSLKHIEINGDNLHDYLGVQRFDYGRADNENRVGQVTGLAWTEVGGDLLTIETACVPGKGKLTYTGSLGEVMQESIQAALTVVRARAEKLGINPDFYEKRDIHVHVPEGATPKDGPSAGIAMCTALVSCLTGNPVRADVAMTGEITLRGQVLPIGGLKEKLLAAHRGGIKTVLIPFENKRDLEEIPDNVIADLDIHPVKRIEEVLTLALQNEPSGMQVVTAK
Bcl-xL primary = inhibitors of human Bcl-xL, primary screen, biochemical, fluorescence polarization, HTS; inhibition, % at 10.9 µM; GST-Bcl-xL / FITC-Bim BH3 peptide fluorescence polarization; Bcl-2-like protein 1 (Homo sapiens), Q07817; 320,000 compounds, 0.7% hits;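 active = inhibition above the mean of all tested compounds plus 3 SD, cutoff set per campaign, cut at about 30% in these data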;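 also: 0% = DMSO wells and 100% = unlabeled Bim-BH3 peptide competitor; inhibitors lower millipolarization by displacing the labeled peptide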
GLD-1 RNA inh = GLD-1/TGE RNA complex disruptors, primary screen, biochemical, fluorescence polarization; purified GLD-1 + fluorescein TGE RNA; inhibition, % at 5.96 µM; Female germline-specific tumor suppressor gld-1 (Caenorhabditis elegans), Q17339; 320,000 compounds, 0.44% hits; AID 2280, 2010;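 active = percent inhibition above a per-plate cutoff, the plate mean of test compounds plus 3 SD, cut at about 30% in these data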;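 also: 0% = DMSO wells with GLD-1 and probe and 100% = wells lacking GLD-1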
* hit, by the source's call; ? = inconclusive; . = not tested or not shown.

SMILES	EBV gp42 inh	MEX-5 binding	eLon inh	Bcl-xL primary	GLD-1 RNA inh
NS(=O)(=O)c1ccc(N=Nc2c(=O)[nH]n3c(=O)c4c([nH]c23)CCCC4)cc1	8	-83*	-3	8	-3
N#Cc1c2ccccc2nc2ccccc12	-15	2	-7	37*	6
CCOc1ccc(C2C(C#N)=C(N)N3C(=C2C#N)Sc2ccccc23)cc1 (configuration not stated)	.	-2	-36	-3	-13
Cc1ccc(NC(=O)/C(=C\c2cccnc2)NC(=O)c2ccco2)cc1	-2	-3	1	89*	29
CCOC(=O)C1(Cc2cccc(Cl)c2)CCCN(C(=O)C(C)(C)C)C1 (configuration not stated)	.	-1	-12	0	4
CCC(C)NC(=O)c1ccc(CSCc2cccc(F)c2)o1 (configuration not stated)	110*	-1	-2	5	-2
CCOC(=O)/C(C#N)=C/c1cc2ccccc2nc1N1CCCCC1	60*	-39*	-9	6	-5
CC1(C)CC(NC(=S)Nc2ccc(S(N)(=O)=O)cc2)CC(C)(C)N1	-16	1	4	0	-7
CC1CN(C2CC(C)(C)NC(C)(C)C2)CCC1=O (configuration not stated)	-30	-48*	-6	7	1
O=C(COC(=O)C1CC1)Nc1ncc(C(F)(F)F)cc1Cl	-18	-7	8	32*	26
Cc1ccc(S(=O)(=O)NCc2cccnc2)cc1C(=O)NC1CCCCC1	.	-2	-5	2	7
CCOc1ccc(NC(=O)CN(C)C(=O)c2cccc(S(=O)(=O)N3CCN(C)CC3)c2)cc1OCC	.	.	-9	.	.
Cc1cc(NC(=O)C(C)SCC(=O)Nc2ccccc2C(C)(C)C)no1 (configuration not stated)	.	0	-2	2	3
CCOc1ccc(N(CC(=O)Nc2ccc(C)c(C)c2)S(C)(=O)=O)cc1	.	2	1	-13	-5
Cn1nc2c3cc(F)ccc3n(Cc3ccc(F)cc3)cc-2c1=O	.	2	5	-1	6
COc1ccc(C(=O)c2sc3nc(C)cc(-c4cccs4)c3c2N)cc1OC	61*	-53*	-200	6	5
COc1ccc(C(=O)N2C(=S)NC(=O)/C2=C\c2ccc(C)cc2)cc1	-76	-28*	-75	-20	-15
NC1=NC(=O)C2(COC(c3cccnc3)OC2)S1 (configuration not stated)	-13	-2	-3	86*	5
Cc1cc(C)c[n+](-c2nc3ccccc3nc2[N-]S(=O)(=O)c2ccc(Br)s2)c1	66*	-10	-1	62*	16
COc1ccc(C(=O)C(C)[n+]2ccc(C)c3ccccc32)cc1[N+](=O)[O-] (configuration not stated)	.	2	-44	34*	-44
Cc1cccc(NC(=S)N2N=CCC2c2ccccc2)c1 (configuration not stated)	-3	1	-8	5	1
CCCCCCc1ccc(N2C[C@H](CCCCC)[C@@H](CC(=O)NCc3ccccc3)C2=O)cc1	.	3	-5	0	4
O=C(CCCOc1ccccc1)NC(=S)Nc1ccccc1	-6	1	2	-3	-3
COc1ccc2c(C=Nc3c(C)n(C)n(-c4ccccc4)c3=O)c(O)n(Cc3ccco3)c(=O)c2c1	78*	-13	-11	-10	19
COc1cc(/C=C2\SC(=O)N(c3cccc(Cl)c3)C2=O)cc([N+](=O)[O-])c1O	87*	.	-1	.	.
SMILES	EBV gp42 inh	MEX-5 binding	eLon inh	Bcl-xL primary	GLD-1 RNA inh
O=C(O)c1cccc(NC(=S)NC(NC(=O)c2cccc([N+](=O)[O-])c2)C(Cl)(Cl)Cl)c1 (configuration not stated)	1	2	-2	11	4
CC(C)(C)Nc1ncnc2c1cnn2-c1ccccc1	.	2	-2	13	8
O=C(CC[C@H]1O[C@@H](n2ccc(=O)[nH]c2=O)[C@H](O)[C@@H]1O)N[C@H](Cc1ccccc1)C(=O)NCc1cccs1	.	.	-11	.	.
CC(=O)Nc1nc(C)c(-c2csc(Nc3cccc([N+](=O)[O-])c3)n2)s1	63*	2	-1	13	5
COc1ccc(C2=CC3=C(Br)C(=O)C(C)(OC(=O)c4ccco4)C(=O)C3=CO2)cc1 (configuration not stated)	11	-48*	-43	42*	20
CCOC(=O)c1sc2nc3c(SCCC(=O)O)cc(C(=O)c4cc(OC)ccc4O)cn3c(=O)c2c1C	79*	0	-20	.	.
COC(=O)c1ccc2c(=O)sc(N3CCC(C(N)=O)CC3)nc2c1	85*	-2	-3	16	10
COC(=O)c1cccc(CSc2nc(-c3ccccc3)c(C#N)c(=O)[nH]2)c1	.	0	3	1	1
c1ccc(Nc2nc3ccccc3n3nnnc23)cc1	42	1	-30	36*	5
CCCN1C(=O)/C(=C\C=C2/Sc3ccccc3N2CCO)SC1=S	-7	0	-33	-4	-5
Cc1oc2c(CN3CCC(C)CC3)c(O)ccc2c(=O)c1-c1ccccc1	.	-1	-4	34*	14
COc1ccc(-n2c(SCC(=O)Nc3ccc(Br)cc3)nc(O)cc2=O)cc1	-22	.	-3	0	-2
O=C(C1=NN(c2ccccc2)C2C(=O)N(c3ccccc3Cl)C(=O)C12)c1ccccc1 (configuration not stated)	53*	-28*	-22	12	-4
CC(N=Cc1cc([N+](=O)[O-])ccc1O)c1ccccc1 (configuration not stated)	-16	1	-1	6	-2
Cc1cc(C2C(C#N)=C(N)OC3=C2C(=O)CCC3)c(C)s1 (configuration not stated)	-1	-4	-3	1	-1
Oc1[nH]c2ccc(Br)cc2c1N=Nc1ccc(F)cc1	.	?	3	183*	107*
S=C(Nc1cccc(Cl)c1)N1CCN(c2ccccn2)CC1	.	-1	-9	4	-4
O=C(CN1C(=O)NC2(CCCc3ccccc32)C1=O)NCc1cccs1 (configuration not stated)	.	.	0	0	3
CCOC(=O)CN(C(=O)CNC(=O)c1ccco1)C(C(=O)NC1CCCCC1)c1cccs1 (configuration not stated)	-1	0	-8	52*	27
CCCc1nc2ccccc2c(=O)n1CCc1ccccc1	.	-2	-10	2	7
Cc1cc(-c2cccs2)c2c(N)c(C(=O)c3ccc4c(c3)OCO4)sc2n1	133*	-9	-35	-6	-22
CC(C)c1ccc(/C=C/C(=O)n2nnc3ccccc32)cc1	85*	1	8	2	-3
CC(=O)c1sc2nc(-c3cccs3)ccc2c1N	35	-10	-8	-1	-2
Cc1cnc(C(=O)OCc2nc3ccsc3c(=O)[nH]2)cn1	.	.	-26	30*	14
O=C(COC(=O)CC1CCCC1)Nc1ccccc1[N+](=O)[O-]	.	.	7	4	0
O=C(CSc1ncccn1)Nc1ccc2c(c1)CCC2	-4	-2	1	3	0
CCOC(=O)C1=NN(c2ccccc2)C2C(=O)N(c3ccccc3OC)C(=O)C12 (configuration not stated)	3	-2	13	3	-4

Screening results deposited in PubChem BioAssay by several laboratories.
